This passage reports growth inhibition results from PubChem BioAssay (NCI).

SMILES strings stand for the structures. Compounds without any hit were thinned out: in the full panel of roughly 79,000, 15% have a hit. A number with no mark means an inactive call. The source made the active and inactive calls. Rule as the data show it: active = growth inhibition above about 70%; inactive = the rest.

The nature of assay [1]: NCI Yeast Anticancer Drug Screen. Data for the rad50 strain (AID 155).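 Also: 0% = growth of vehicle-only cultures of the same strain.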 Particulars: S. cerevisiae rad50 strain growth inhibition, hits give high values. A digest of the protocol: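 Inhibition values express reduced yeast growth in compound-treated cultures relative to vehicle-treated controls.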
Assay [2] is described as follows: NCI Yeast Anticancer Drug Screen. Data for the mec2-1 strain (AID 157). Particulars: S. cerevisiae mec2-1 strain, hits give high values. The essentials:
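Vehicle-treated cultures served as reference for growth inhibition of compound-exposed mec2-1 yeast.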

A short description of assay [3]: NCI Yeast Anticancer Drug Screen. Data for the sgs1 mgt1 strain (AID 161).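 Also: 0% = growth of cultures given vehicle only.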 The settings on record: S. cerevisiae sgs1 mgt1 strain, hits give high values. The essentials:
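Inhibition of yeast growth, normalised to vehicle-treated controls, is reported for a strain bearing genetic alterations in DNA damage repair.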

A short description of assay [4]: NCI Yeast Anticancer Drug Screen. Data for the cln2 rad14 strain (AID 165).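 Also: 0% = growth equal to vehicle treated cultures.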 The settings on record: S. cerevisiae cln2 rad14 strain, hits give high values. The essentials:
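Each compound was tested on cln2 rad14 yeast. Inhibition of growth was calculated against vehicle-exposed controls.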

Assay [5] is described as follows: NCI Yeast Anticancer Drug Screen. Data for the bub3 strain (AID 167). The settings on record: S. cerevisiae bub3 mutant strain, hits give high values. The essentials: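 Steps: expose the mutant yeast strain to compound; grow alongside vehicle-treated cultures; measure growth; express inhibition against the vehicle cultures.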
Assay [6] in a line: NCI Yeast Anticancer Drug Screen. Data for the mlh1 rad18 strain (AID 175). The settings on record: S. cerevisiae mlh1 rad18 strain growth inhibition, hits give high values. The essentials: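 Vehicle-treated cultures served as the reference for growth inhibition in a yeast strain carrying DNA damage repair alterations exposed to each compound.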
Where [7] appears, read: at 5.0 µM (retest, dose inferred, filed as 0.5).
The mark [8] stands for this setting: at 50.0 µM (retest, dose inferred, filed as 5.0).

As for `CCOC1(OCC)Cc2nc3ccccc3cc21`, the growth inhibition in assay [1] (setting [7]) was 4%; in assay [1] (setting [8]) it was 94% (active); in assay [1] (at 50.0 µM) it was 96.7% (active); in assay [2] (setting [7]), -2%; in assay [2] (setting [8]) it was 96% (active); in assay [2] (at 50.0 µM) it was 96.8% (active). For the same compound, the growth inhibition in assay [3] (setting [7]) was 2%; in assay [3] (setting [8]), 96% (active); in assay [3] (at 50.0 µM) it was 95.5% (active); in assay [4] (setting [7]), 0%; in assay [4] (setting [8]) it was 91% (active); in assay [4] (at 50.0 µM) it was 92.5% (active). Further, the growth inhibition in assay [5] (setting [7]) was -2%; in assay [5] (setting [8]), 93% (active); in assay [5] (at 50.0 µM) it was 96.7% (active); in assay [6] (setting [7]) it was 3%; in assay [6] (setting [8]), 95% (active); in assay [6] (at 50.0 µM), 97.2% (active).
As for `Cc1ccc(Nc2nc(C)c(C(/C=C/c3ccc4c(c3)OCO4)=N/Nc3ccc([N+](=O)[O-])cc3[N+](=O)[O-])s2)c([N+](=O)[O-])c1`, the growth inhibition is 43% in assay [1] (setting [7]); 43% in assay [1] (setting [8]); 53.5% in assay [1] (at 50.0 µM); 36% in assay [2] (setting [7]); 36% in assay [2] (setting [8]); 69% in assay [2] (at 50.0 µM). The growth inhibition in assay [3] (setting [7]) was 37%; in assay [3] (setting [8]), 37%; in assay [3] (at 50.0 µM) it was 89.5% (active); in assay [4] (setting [7]) it was 23%; in assay [4] (setting [8]) it was 23%; in assay [4] (at 50.0 µM), 68.2%. Besides, the growth inhibition in assay [5] (setting [7]) was 33%; in assay [5] (setting [8]) it was 33%; in assay [5] (at 50.0 µM), 67.7%; in assay [6] (setting [7]) it was 37%; in assay [6] (setting [8]), 37%; in assay [6] (at 50.0 µM) it was 81.7% (active).
For the compound `CCC[CH2][Sn]([CH2]CCC)([O]C(=O)C(OC)c1ccccc1)[O]C(=O)C(OC)c1ccccc1` (stereo not given), the growth inhibition in assay [1] (setting [7]) was 44%; in assay [1] (setting [8]) it was 97% (active); in assay [1] (at 50.0 µM), 89% (active); in assay [2] (setting [7]), 40%; in assay [2] (setting [8]), 96% (active); in assay [2] (at 50.0 µM), 88.3% (active). Moreover, the growth inhibition in assay [3] (setting [7]) was 44%; in assay [3] (setting [8]), 96% (active); in assay [3] (at 50.0 µM) it was 84% (active); in assay [4] (setting [7]), 36%; in assay [4] (setting [8]), 96% (active); in assay [4] (at 50.0 µM), 88.8% (active). Further, the growth inhibition in assay [5] (setting [7]) was 77% (active); in assay [5] (setting [8]), 98% (active); in assay [5] (at 50.0 µM), 92% (active); in assay [6] (setting [7]) it was 57%; in assay [6] (setting [8]), 98% (active); in assay [6] (at 50.0 µM) it was 88.3% (active).
Take `S=C(N/N=C(/c1ccccc1)c1ccccn1)Nc1ccccc1`: the growth inhibition was 2% in assay [1] (setting [7]); 90% (active) in assay [1] (setting [8]); 84.3% (active) in assay [1] (at 50.0 µM); 14% in assay [2] (setting [7]); 95% (active) in assay [2] (setting [8]); 73.5% (active) in assay [2] (at 50.0 µM). Besides, the growth inhibition in assay [3] (setting [7]) was 20%; in assay [3] (setting [8]), 95% (active); in assay [3] (at 50.0 µM), 85.3% (active); in assay [4] (setting [7]), -9%; in assay [4] (setting [8]), 94% (active); in assay [4] (at 50.0 µM), 60.4%. Moreover, the growth inhibition is 2% in assay [5] (setting [7]); 93% (active) in assay [5] (setting [8]); 76.2% (active) in assay [5] (at 50.0 µM); 13% in assay [6] (setting [7]); 94% (active) in assay [6] (setting [8]); 90% (active) in assay [6] (at 50.0 µM).
`C/C(=N\NC(=S)N1CCN(c2ccccc2)CC1)c1nccs1`: the growth inhibition is 28% in assay [1] (setting [7]); 96% (active) in assay [1] (setting [8]); 90.5% (active) in assay [1] (at 50.0 µM); 56% in assay [2] (setting [7]); 98% (active) in assay [2] (setting [8]); 91.8% (active) in assay [2] (at 50.0 µM). Besides, the growth inhibition in assay [3] (setting [7]) is 33%; in assay [3] (setting [8]) it was 99% (active); in assay [3] (at 50.0 µM), 91.1% (active); in assay [4] (setting [7]) it was 22%; in assay [4] (setting [8]), 98% (active); in assay [4] (at 50.0 µM) it was 90.9% (active). In addition, the growth inhibition is 63% in assay [5] (setting [7]); 99% (active) in assay [5] (setting [8]); 88.3% (active) in assay [5] (at 50.0 µM); 34% in assay [6] (setting [7]); 97% (active) in assay [6] (setting [8]); 89.8% (active) in assay [6] (at 50.0 µM).
In the case of `N#C/C(=C\c1cc(Cl)cc(Cl)c1O)C(/C(C#N)=C/c1cc(Cl)cc(Cl)c1O)c1ccc2c(c1)OCO2` (stereo not given), the growth inhibition in assay [1] (setting [7]) was 64%; in assay [1] (setting [8]) it was 98% (active); in assay [1] (at 50.0 µM), 90.8% (active); in assay [2] (setting [7]), 48%; in assay [2] (setting [8]) it was 99% (active); in assay [2] (at 50.0 µM) it was 93.5% (active). The growth inhibition in assay [3] (setting [7]) was 75% (active); in assay [3] (setting [8]), 100% (active); in assay [3] (at 50.0 µM) it was 93.2% (active); in assay [4] (setting [7]) it was 44%; in assay [4] (setting [8]) it was 97% (active); in assay [4] (at 50.0 µM), 91.8% (active). The growth inhibition was 74% (active) in assay [5] (setting [7]); 99% (active) in assay [5] (setting [8]); 92.1% (active) in assay [5] (at 50.0 µM); 80% (active) in assay [6] (setting [7]); 99% (active) in assay [6] (setting [8]); 90.8% (active) in assay [6] (at 50.0 µM).
Turning to `CCCCCCCCCCCCNCC#N`, the growth inhibition in assay [1] (setting [7]) was 8%; in assay [1] (setting [8]), 18%; in assay [1] (at 50.0 µM), 89.9% (active); in assay [2] (setting [7]), 11%; in assay [2] (setting [8]), 10%; in assay [2] (at 50.0 µM), 72.2% (active). For the same compound, the growth inhibition is -2% in assay [3] (setting [7]); 17% in assay [3] (setting [8]); 85.1% (active) in assay [3] (at 50.0 µM); 0% in assay [4] (setting [7]); 15% in assay [4] (setting [8]); 48.4% in assay [4] (at 50.0 µM). Further, the growth inhibition was 4% in assay [5] (setting [7]); 52% in assay [5] (setting [8]); 83.5% (active) in assay [5] (at 50.0 µM); 5% in assay [6] (setting [7]); 29% in assay [6] (setting [8]); 93% (active) in assay [6] (at 50.0 µM).
For `C=C(c1ccccc1)[P+](c1ccccc1)(c1ccccc1)c1ccccc1`, the growth inhibition in assay [1] (setting [7]) is 97% (active); in assay [1] (setting [8]), 99% (active); in assay [1] (at 50.0 µM), 99.2% (active); in assay [2] (setting [7]) it was 99% (active); in assay [2] (setting [8]), 100% (active); in assay [2] (at 50.0 µM), 99.6% (active). The growth inhibition in assay [3] (setting [7]) was 99% (active); in assay [3] (setting [8]) it was 99% (active); in assay [3] (at 50.0 µM), 99.5% (active); in assay [4] (setting [7]), 97% (active); in assay [4] (setting [8]), 99% (active); in assay [4] (at 50.0 µM), 99% (active). Moreover, the growth inhibition in assay [5] (setting [7]) was 92% (active); in assay [5] (setting [8]), 99% (active); in assay [5] (at 50.0 µM), 99% (active); in assay [6] (setting [7]), 98% (active); in assay [6] (setting [8]), 99% (active); in assay [6] (at 50.0 µM) it was 99.5% (active).
`O=C(CSSCC(=O)Nc1ccccc1)Nc1ccccc1`: the growth inhibition in assay [1] (setting [7]) was -6%; in assay [1] (setting [8]), 15%; in assay [1] (at 50.0 µM), 29.6%; in assay [2] (setting [7]) it was 1%; in assay [2] (setting [8]) it was 35%; in assay [2] (at 50.0 µM), 17.5%. The growth inhibition in assay [3] (setting [7]) was 1%; in assay [3] (setting [8]) it was -10%; in assay [3] (at 50.0 µM), 54.8%; in assay [4] (setting [7]), -5%; in assay [4] (setting [8]) it was 10%; in assay [4] (at 50.0 µM), 48.2%. Besides, the growth inhibition is -12% in assay [5] (setting [7]); 6% in assay [5] (setting [8]); 22.8% in assay [5] (at 50.0 µM); -12% in assay [6] (setting [7]); 19% in assay [6] (setting [8]); 22% in assay [6] (at 50.0 µM).
`COC12CC(=O)C(C(C)=O)=C(O)C1(C)c1c(OC(C)=O)c(C)c(O)c(C(C)=O)c1O2` (stereo not given): the growth inhibition is 17% in assay [1] (setting [7]); 57% in assay [1] (setting [8]); 45.1% in assay [1] (at 50.0 µM); 14% in assay [2] (setting [7]); 63% in assay [2] (setting [8]); 52.3% in assay [2] (at 50.0 µM). Besides, the growth inhibition in assay [3] (setting [7]) was 31%; in assay [3] (setting [8]), 73% (active); in assay [3] (at 50.0 µM) it was 19.2%; in assay [4] (setting [7]) it was 19%; in assay [4] (setting [8]), 50%; in assay [4] (at 50.0 µM), 41%. Moreover, the growth inhibition was 62% in assay [5] (setting [7]); 92% (active) in assay [5] (setting [8]); 43.5% in assay [5] (at 50.0 µM); 19% in assay [6] (setting [7]); 64% in assay [6] (setting [8]); 92.8% (active) in assay [6] (at 50.0 µM).
